Source: PubChem BioAssay (Tox21)
Inconclusive results are not listed. A call without a number means that no potency is given here. Values without a mark were called inactive. Activity calls are given as the source filed them. Calls come from the whole dose curve; as a rule, active = well fitted cell-killing curve with a large enough effect in the repeat runs; inconclusive = weak or mixed curves, or effect the other way; inactive = no such curve, though single readings can be large or run the other way.

Experiment: Caspase-3/7 induction in CHO-K1 cells by small molecules, qHTS cell viability counter screen (AID 1346979); note: nearly all actives have a fitted effect of over 35% in size
Settings: CellTiter-Fluor fluorescence, 17 h; series mostly up to 92.4 µM
Text: National Center for Advancing Translational Sciences [NCATS]
NIH Chemical Genomics Center [NCGC]
U.S. Environmental Protection Agency [EPA]
National Institutes of Environmental Health Sciences [NIEHS]
National Toxicology Program [NTP]
U.S. Food and Drug Administration [FDA]
Apoptosis is a process of programmed cell death and plays a central role in the development of multicellular organisms. It is a highly regulated process and induces cell death by activating caspases, which are the members of cysteine aspartic acid-specific protease (caspase) family. Caspases involved in apoptosis are classified by their mechanism of action as initiator caspases (caspase-2, -8, -9 and -10) and executioner caspases (caspase-3, -6, and -7). Inhibition of apoptosis results in number of cancers, autoimmune diseases, inflammatory diseases and viral infection. To identify small molecule compounds that induce apoptosis, a homogeneous, luminescent Caspase-Glo 3/7 assay was used. Wild type CHO-K1 cells were used to screen Tox21 libraries for identifying caspase-3/7 activity inducers. Also cytotoxicity of the compounds was tested in parallel by measuring the cell viability using CellTiter-Fluor assay system in the same wells.
Tox21 Assay Protocol Summary:
CHO-K1 cells were dispensed at 1,500 per well in 5uL of culture medium into white solid bottom 1536-well plates (Corning Life Sciences, Corning, NY) using a Multidrop Combi (Thermo Scientific, Waltham, MA) dispenser. The assay plates were incubated at 37 C and 5% CO2 for 5hr, and then 23nL of compounds dissolved in DMSO and positive control were transferred using a Pintool station (Wako, San Diego, CA). The assay plates were incubated at 37C and 5% CO2 for 17hr. For cytotoxicity read, after 16hr incubation at 37C, 1uL CellTiter-Fluor reagent (Promega Corporation, Madison, WI) was added to each well of the assay plates using Flying Reagent Dispenser (FRD, Aurora Discovery, San Diego, CA). After 1hr incubation at 37C and 5% CO2, the fluorescence signal was quantified using a ViewLux plate reader (PerkinElmer, Shelton, CT).
Potency is the fitted concentration of half-maximal effect.

Row | Structure (SMILES) | Potency | activity change, negative = cytotoxicity
1 | C1=CCC(c2ccccc2)CC1 (stereo not given) | inactive | –
2 | Cc1cc(C)cc([N+](=O)[O-])c1 | inactive | –
3 | O=C(O)c1ccccc1C(=O)Nc1ccc(S(=O)(=O)Nc2nccs2)cc1 | inactive | –
4 | O=C(O)/C=C/c1ccccc1 | inactive | –
5 | CC(C)=CC(C)(C)C | inactive | –
6 | O=CO | – | -2.32% [at 8.39 µM]
7 | CCNC(=O)/C=C/c1cccc(Br)c1 | inactive | –
8 | CC(CC(=O)O)CC(C)(C)C (stereo not given) | inactive | –
9 | CC(C)(C)NCCO | inactive | –
10 | CCN(CCC#N)c1ccccc1 | inactive | –
11 | CC1(N)CCC(C(C)(C)N)CC1 (stereo not given) | inactive | –
12 | Cc1c(C(C)C)c(=O)n(-c2ccccc2)n1C | inactive | –
13 | COc1cc([N+](=O)[O-])ccc1N | 54.5 µM (active) | –
14 | Cc1ccccc1C | inactive | –
15 | CCC(=O)OCCC(C)CCC=C(C)C (stereo not given) | inactive | –
16 | NC(=O)C1(N2CCCCC2)CCN(CCCC(=O)c2ccc(F)cc2)CC1 | inactive | –
17 | CCC(=O)c1ccc(O)cc1 | inactive | –
18 | CCCCCN(CCCOC)C(=O)C(CCC(=O)O)NC(=O)c1ccc(Cl)c(Cl)c1 (stereo not given) | inactive | –
19 | O=CN1CCOCC1 | inactive | –
20 | C=CCOCC(CO)(COCC=C)COCC=C | inactive | –

Row | Structure (SMILES) | Potency | activity change, negative = cytotoxicity
21 | CC(C)COC(=O)CC(C(=O)OCC(C)C)S(=O)(=O)O (stereo not given) | inactive | –
22 | CCOC(=O)CC#N | inactive | –
23 | COc1cc(C=O)ccc1OC(=O)C(C)C | inactive | –
24 | CCOC(=O)OCC/C(SC(=O)OCC)=C(\C)N(C=O)Cc1cnc(C)nc1N | inactive | –
25 | CN[C@@H]1[C@@H](O)[C@@H](O[C@@H]2[C@H](O)[C@H](O[C@H]3OC(CN)=CC[C@H]3N)[C@@H](N)C[C@H]2N)OCC1(C)O (stereo not given in full) | inactive | –
26 | CCOC(=O)CC(CC(=O)OCC)(OC(C)=O)C(=O)OCC | inactive | –
27 | CCN(CCO)c1cccc(C)c1 | inactive | –
28 | O=C1OC(=O)c2ccccc21 | inactive | –
29 | O=C(O)Cc1cccc(-c2cc(CCCCCCc3ccc(O[C@H]4O[C@H](CO)[C@@H](O)[C@H](O)[C@@H]4O)c(-c4cccc(CC(=O)O)c4)c3)ccc2O[C@H]2O[C@H](CO)[C@@H](O)[C@H](O)[C@@H]2O)c1 | – | 2.17% [at 0.349 µM]
30 | SCCSCCS | inactive | –
31 | NS(=O)(=O)c1cc2c(cc1Cl)NC(C(Cl)Cl)NS2(=O)=O (stereo not given) | inactive | –
32 | CCc1nccnc1C | inactive | –
33 | NC(=O)NNC(N)=O | inactive | –
34 | CC(=O)N1CCN(c2ccc(O)cc2)CC1 | inactive | –
35 | Nc1cc(Cl)cc(S(=O)(=O)O)c1O | inactive | –
36 | CNC(=O)C(c1ccccc1)c1ccccc1 | inactive | –
37 | CCCCCC1Nc2cc(C(F)(F)F)c(S(N)(=O)=O)cc2S(=O)(=O)N1 (stereo not given) | inactive | –
38 | C=CCOc1cc(Cl)ccc1C(=O)NCCN(CC)CC | inactive | –
39 | O=C(CN1CCN(Cc2ccc3c(c2)OCO3)CC1)N1c2ccccc2Sc2ccccc21 | inactive | –
40 | O=C(O)C(=O)Nc1cccc(-c2nn[nH]n2)c1 | inactive | –
